In all, about 410,000 compounds went through this assay and about 6,400 (1.6%) were called active. Not shown: some 20% with an inconclusive outcome. Shown is part of a subset that was picked to be rich in actives. A call without a number means that no potency is given here. A number with no mark means an inactive call. Calls come from the whole dose curve; as a rule, active = well fitted inhibition curve with a large enough effect; inconclusive = small, poorly fitted or top-dose-only effect; inactive = no such curve, though single readings can be large or run the other way.
biological target: Glucagon-like peptide 1 receptor (Homo sapiens) (UniProt P43220); assay: qHTS of GLP-1 Receptor Inverse Agonists (Inhibition Mode); settings: HEK293 GLP-1R CRE-luciferase, luminescence, 24 h, GLP-1R form is constitutively active; series mostly up to 38.3 µM; note: nearly all actives have a fitted effect of over 55% in size
How it was run: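 HEK293 cells stably co-expressing constitutively active GLP-1R and a cAMP-responsive luciferase reporter were seeded in DMEM with 10% Nu serum, given compounds after 12 h, and incubated 24 h at 37 deg C. Luminescence was then read.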
Potency is the fitted concentration of half-maximal effect.

Sequence of Glucagon-like peptide 1 receptor (Homo sapiens) (P43220 whole entry, looked up): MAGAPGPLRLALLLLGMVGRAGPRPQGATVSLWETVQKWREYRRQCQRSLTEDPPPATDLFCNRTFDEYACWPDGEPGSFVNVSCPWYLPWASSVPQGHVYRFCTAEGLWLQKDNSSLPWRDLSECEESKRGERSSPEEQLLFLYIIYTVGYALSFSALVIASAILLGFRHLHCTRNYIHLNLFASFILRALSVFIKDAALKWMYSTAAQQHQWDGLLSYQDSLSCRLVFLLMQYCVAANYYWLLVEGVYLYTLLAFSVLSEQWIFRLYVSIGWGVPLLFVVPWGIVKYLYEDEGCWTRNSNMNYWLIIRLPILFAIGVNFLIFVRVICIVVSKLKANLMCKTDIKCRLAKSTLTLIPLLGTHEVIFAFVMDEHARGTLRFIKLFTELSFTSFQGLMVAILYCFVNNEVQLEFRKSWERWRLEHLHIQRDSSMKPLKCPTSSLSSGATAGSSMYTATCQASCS

SMILES	Potency	activity change, negative = inhibition
COc1ccccc1CNC(=O)Cn1cc2c(n1)CCCC2	inactive	
CN(c1ccccc1)S(=O)(=O)c1cccc(NC(=O)Cc2c(F)cccc2Cl)c1	7.94 µM (active)	
CCN(Cc1cc2cc(C)ccc2[nH]c1=O)S(=O)(=O)c1ccccc1	inactive	
COc1cccc(/C=C2\SC(=S)N(CCCC(=O)N3CCOCC3)C2=O)c1	inactive	
CC[C@@H]1CC2=C(C(=O)OC(C)(C)O2)[C@@H](CC)O1	inactive	
O=C(O)c1ccccc1-c1cccc2nncn12	inactive	
Cc1ccc(S(=O)(=O)CC(=O)NC(C)c2ccccc2)cc1 (stereo unspecified)	inactive	
COc1ccc(NC(=O)N(C)C[C@H]2Oc3ncc(C#C[C@@H](C)O)cc3C(=O)N([C@H](C)CO)C[C@H]2C)cc1	inactive	
Cc1cccc(N2CCN(C(=O)c3cccc(N4C(=O)C5C6C=CC(C6)C5C4=O)c3)CC2)c1C (stereo unspecified)	inactive	
Cc1cccc(C)c1NC(=O)C(c1cccc2ccccc12)n1c(=O)c(-c2ccco2)nc2ccccc21 (stereo unspecified)	inactive	
O=C1OCCN1C(=O)[C@H]1[C@H](c2ccc(Cl)cc2)C(c2cccc(Cl)c2)=NN1c1ccc(Br)cc1	7.94 µM (active)	
Cc1cc(Br)cn2c(Cc3ccccc3C(F)(F)F)c(C3CCCCC3)nc12	inactive	
CC(C)(C)OC(=O)N1CCN(C(=O)c2[nH]c(C(F)(F)F)nc2-c2ccccc2)CC1	inactive	
OCCNc1nc(Nc2ccc(Cl)c(Cl)c2)nc2ccccc12	3.98 µM (active)	
CSc1ccc(CCNC(=O)CS(=O)(=O)Cc2nc(-c3ccccc3F)oc2C)cc1	inactive	
CSCCC(C(=O)NC(C)(C)C)n1c(-c2ccccc2)nc2ccccc21 (stereo unspecified)	inactive	
C[C@H]1CN([C@@H](C)CO)C(=O)c2cc(-c3ccccc3F)cnc2O[C@H]1CN(C)C(=O)C1CCOCC1	inactive	
C[N+](C)(C)CCNC(=O)c1c[nH]c2ccccc12	inactive	
CC(C)Cn1cc(-c2cncc3nccn23)cn1	inactive	
CCn1c(C(O)c2cc(OC)ccc2OC)nc2ccccc21 (stereo unspecified)	inactive	
CCC1(CC)Cc2ccccc2-c2nc3ccccc3c(=O)n21	8.91 µM (active)	
COc1cc2c(cc1OC)C(Nc1ccc(S(N)(=O)=O)cc1)=NC(C)(C)C2	inactive	
O=C(c1ccco1)N1CCN(Cc2cccc(C(F)(F)F)c2)CC1	inactive	
COc1ccc(N2CCN(C(=O)CCc3nc(-c4ccc(C)cc4)no3)CC2)cc1	inactive	
COc1c(C)cc(C(O)c2ncc(-c3cccc(C(F)(F)F)c3)[nH]2)cc1C (stereo unspecified)	12.6 µM (active)	
Cc1ccc(-c2nn(-c3ccccc3)cc2/C=C/C(=O)Nc2cccc(S(N)(=O)=O)c2)cc1	5.01 µM (active)	

SMILES	Potency	activity change, negative = inhibition
COc1ccc(C(C)(NC(C)=O)c2nc(-c3ccc(S(C)(=O)=O)cc3)cs2)cc1 (stereo unspecified)	inactive	
COc1ccc(CNS(=O)(=O)c2ccc(-c3cnc(C4CC4)o3)cc2)cc1	inactive	
CCC(=O)N1CCC(C)(C(=O)Nc2cc(OC)c(OC)c(OC)c2)C1 (stereo unspecified)	inactive	
COc1cccc(C2c3[nH]c4ccccc4c3CCN2Cc2cccc(C)n2)c1 (stereo unspecified)	11.2 µM (active)	
C/C(COc1ccccc1)=N\NC(=O)c1nnn(-c2nonc2N)c1-c1ccc(C)cc1	inactive	
COc1ccc(S(=O)(=O)N(C)C[C@H]2OCc3cnnn3CCCC(=O)N([C@H](C)CO)C[C@H]2C)cc1	inactive	
O=C(CN1C(=O)NC2(CCc3ccccc32)C1=O)NC1CCCCC1 (stereo unspecified)	inactive	
Cc1ccc(Oc2nc(-c3ccccn3)nc3ccccc23)cc1	5.01 µM (active)	
Cc1cccc(CN2CCN(C3CN(Cc4ccccc4)S(=O)(=O)C3)CC2)c1 (stereo unspecified)	inactive	
O=C(O)c1cccc(N=NN2CCCCCC2)c1	3.55 µM (active)	
CCN(CC)C(=O)CN(c1cccc(OC)c1)S(=O)(=O)c1ccc(C)cc1	inactive	
CCOc1ccc2[nH]c(=O)c(CN(CCCO)S(=O)(=O)c3ccc(F)cc3)cc2c1	inactive	
O=c1[nH][nH]c2c1[C@H](c1ccc(Cl)cc1)O[C@H](CCc1ccccc1)C2	10 µM (active)	
O=C1NC[C@H](CCCCN2C[C@H](Cc3ccccc3)N(Cc3ccccc3)C(=O)C2=O)N(CCc2ccc(O)cc2)C1=O	inactive	
CCn1c(SCC(=O)NC2CCCC2)nnc1-c1ccoc1C	inactive	
CC(OC(=O)c1ccc(NC(=O)CC#N)cc1)C(=O)Nc1ccc(S(=O)(=O)N2CCCC2)cc1 (stereo unspecified)	inactive	
N#C/C(=C(/O)Cc1cccc2ccccc12)c1nc2ccccc2s1	inactive	
CC1(C(=O)NS(=O)(=O)c2cccc(OC(F)F)c2)CCN1C(=O)COc1ccc(Cl)cc1 (stereo unspecified)	inactive	
CCNC(=S)Nc1cccc(Cl)c1C	inactive	
COc1ccccc1C(=O)NC(=S)Nc1ccc(N2CCOCC2)cc1	inactive	
COc1ccc(-c2ccc(CN3C(C(C)C)C(=O)N(Cc4cn(CC5CCCCC5)nn4)CCS3(=O)=O)cc2)cn1 (stereo unspecified)	inactive	
COc1ccc(CNC(=O)CN2C(=O)c3ccccc3S2(=O)=O)cc1	inactive	
CC1CCc2sc(C(=O)N/N=C/C3CCCCC3)cc2C1 (stereo unspecified)	inactive	
CCCCNC(=O)N(O)C1N(/N=C/c2ccccc2O)C(=S)SC1(C)C (stereo unspecified)	11.2 µM (active)	
O=C(Nc1nnc([C@H]2C[C@H](O)[C@@H](CO)O2)s1)c1cccc(Cl)c1	inactive	
COc1nc(NC2CCCCC2)nc(N2CCCCCC2)n1	5.01 µM (active)	

SMILES	Potency	activity change, negative = inhibition
Cn1c(C(=O)NCCCN2CCN(c3cccc(Cl)c3)CC2)cc2c(=O)n(C)c3ccccc3c21	inactive	
CCC(C)CN1C(=O)CSCC1(C)C(=O)NCc1ccccc1 (stereo unspecified)	inactive	
N#CCSc1ccccc1NC(=O)CN1C(=O)NC(CCc2ccccc2)C1=O (stereo unspecified)	inactive	
OC(CNCC1CCCO1)Cn1c2ccc(Br)cc2c2cc(Br)ccc21 (stereo unspecified)	5.62 µM (active)	
CC1(C(=O)NS(=O)(=O)Cc2cccc(Cl)c2)CCN1C(=O)Cc1ccccc1 (stereo unspecified)	inactive	
C[C@H](CO)N1C[C@H](C)[C@@H](CN(C)S(=O)(=O)c2ccc(Oc3ccccc3)cc2)OCc2cn(nn2)CCCC1=O	inactive	
CS(=O)(=O)N(CC(=O)N1CCc2ccccc2C1)c1ccc(Br)cc1	inactive	
C[C@@H]1CN([C@@H](C)CO)C(=O)c2cc(NS(C)(=O)=O)ccc2O[C@@H](C)CCCCO[C@H]1CN(C)C(=O)Nc1ccc2c(c1)OCO2	inactive	
CC(C)Nc1nc(N(c2ccccc2)c2ccccc2)nc(-n2ccnc2)n1	inactive	
COc1cccc(-c2cnc3c(NC(C)=O)cc(-c4cccc(NC(C)=O)c4)cn23)c1	inactive	
CN(C(=O)c1cccc(OC2CCN(S(=O)(=O)N(C)C)CC2)c1)C1CCOC1 (stereo unspecified)	inactive	
COc1ccccc1N1CCN(CCCCOc2ccc(F)cc2)CC1	12.6 µM (active)	
CCCNC(=O)C1(C)CCN1C(=O)C1(c2ccccc2)CC1 (stereo unspecified)	inactive	
O=C(Nc1ccc(Cl)cc1)C1Cc2c(-c3ccc4c(c3)OCO4)ccnc2O1 (stereo unspecified)	11.2 µM (active)	
COCCn1c(SCC(=O)Nc2ccc(F)cc2F)nc2c(c1=O)SCC2	inactive	
CCN(CC)CCCNC(=O)c1ccc2c(=O)n(Cc3ccc4c(c3)OCO4)c(=S)[nH]c2c1		-18.1% [at 7.66 µM]
CCC(Oc1ccccc1)C(=O)OCC(=O)Nc1c(C)nn(-c2ccccc2)c1C (stereo unspecified)	inactive	
COc1ccc(N2CCN(CCNC(=O)c3nnc(Cc4c(F)cccc4Cl)o3)CC2)cc1	inactive	
CCc1cccc(NC(=O)CCNS(=O)(=O)c2cccc3nonc23)c1	inactive	
O=C(NC1(C(F)(F)F)NC(=O)N(C2CCCCC2)C1=O)c1ccco1 (stereo unspecified)	inactive	
CCOc1ccccc1-c1cc(C(=O)N2CCOCC2)c2ccccc2n1	inactive	
COC(=O)c1ccc(Oc2nc(Nc3ccc(F)cc3)nc(N3CCCC3)n2)cc1	inactive	
O=C(c1ccccc1)N1CCN(c2cc(-c3ccccc3)nc3cc(-c4cccc(Cl)c4)nn23)CC1	inactive	
COc1ccc(C(=O)OCC(=O)N2CC(=O)Nc3ccccc32)cc1Br	inactive	
CCc1c(N=O)c(-c2ccccc2)n(O)[n+]1[O-]	inactive	
N#C/C(=C\c1ccc(-c2cccc([N+](=O)[O-])c2)o1)C(=O)NCCN1CCOCC1		31.2% [at 7.66 µM]

SMILES	Potency	activity change, negative = inhibition
N#Cc1cccc(NC(=O)c2cc(C3CCCCN3C(=O)CCc3ccccc3)on2)c1 (stereo unspecified)	inactive	
Cc1ccc(CN(Cc2cccnc2)C(=S)Nc2cc(Cl)ccc2C)cc1	10 µM (active)	
CCN(CC)CCN(C(=O)c1cccc([N+](=O)[O-])c1)c1nc2ccc(OC)cc2s1	inactive	
O=C(Nc1cccc(-c2cccc(Cl)c2)c1)C1CCN(C2CCC2)CC1	6.31 µM (active)	
COCCNc1nc(NCc2ccc(NC(C)=O)cc2)c2sccc2n1	inactive	
CCOC(=O)c1cc2sccc2n1Cc1ccc(C#N)cc1	inactive	
COc1ccc(NC(=O)[C@H](NC(=O)[C@@H]2Cc3ccccc3CN2)c2ccccc2)cc1	inactive	
Cc1c(C)n(Cc2ccc(Cl)cc2)c2ccc(C(=O)NCCCN3CCOCC3)cc12	1.12 µM (active)	
O=C(Nc1cccc2cccnc12)c1cccc2c(Br)cccc12	inactive	
CC(=O)c1nn(-c2ccccc2)c(=Nc2ccccc2)cc1C	inactive	
CCN(CC(=O)Nc1cc(Cl)ccc1C)C(=O)CSCc1ccc(C)cc1	10 µM (active)	
Cn1nc(-c2ccccc2)c(CSc2cccc(Cl)c2)c1Cl	10 µM (active)	
COc1cc(Cl)c(C)cc1NC(=O)CSc1nnc(-c2ccco2)n1CC(C)C	inactive	
C[C@H]1CN([C@@H](C)CO)C(=O)CCCn2cc(nn2)CO[C@@H]1CN(C)S(=O)(=O)c1ccc(-c2ccccc2)cc1	inactive	
N#CCCC(C#N)(c1cccnc1)N1CCOCC1 (stereo unspecified)	inactive	
COc1ccc(-n2nnnc2-c2nc3ccccc3s2)cc1	inactive	
Cc1ccc(S(=O)(=O)N[C@H](CO)C(C)C)cc1	inactive	
COC(=O)C[C@H]1C[C@@H]2c3cc(N(C)C)ccc3O[C@@H]2[C@H](CO)O1	inactive	
COc1ccc(C(=O)ON=C2c3ccccc3-c3ccccc32)cc1OC	inactive	
CCn1nc(C)cc1C(=O)N1CCCC(C(=O)c2cccc(OC)c2)C1 (stereo unspecified)	inactive	
O=C(COC(=O)CCc1c[nH]c2ccccc12)Nc1cccc(Cl)c1	inactive	
COc1ccc(C(CNC(=O)CSc2ccccc2)N2CCOCC2)cc1 (stereo unspecified)	inactive	
CCNC(=O)CN(c1ccc(C)cc1)S(=O)(=O)c1ccc(SC)cc1	inactive	

Source: PubChem BioAssay AID624417 (National Center for Advancing Translational Sciences (NCATS), 2012)
